# In publication PMC8159961, “Exploring protein hotspots by optimized fragment pharmacophores” (Nature Communications, 2021):
# Unmarked numbers belong to inactive results. How the calls were made is not given here.
# Target: histone methyltransferase SET domain containing 2 (SETD2) (Homo sapiens, UniProt Q9BYW2)
# Assay: primary screen, binary call; higher = more effect of the substance
# Description: The Chemiluminescence assay evaluates SETD2 specific tri -methylation activity towards histone H3K36. The kit consist s of recombinant SETD2, S-adenosylmethionine and a specific H3K36me3 antibody and was performed according to the manufacturer’s protocol (Catalo g- No. 52060, https://bpsbioscience.com/setd2 -chemiluminescent-assay-kit-52060). Values were blank corrected and normalized . Enzymatic activities were calculated relative to the positive control of the kit (full enzymatic activity) and to the known SET doma in inhibitor Sinefungin28 used as negative control (complete enzymatic activity inhibition). Compounds used were diluted in DMSO.
# Sequence of histone methyltransferase SET domain containing 2 (SETD2) (Q9BYW2 whole entry, looked up, the tested form may be a part): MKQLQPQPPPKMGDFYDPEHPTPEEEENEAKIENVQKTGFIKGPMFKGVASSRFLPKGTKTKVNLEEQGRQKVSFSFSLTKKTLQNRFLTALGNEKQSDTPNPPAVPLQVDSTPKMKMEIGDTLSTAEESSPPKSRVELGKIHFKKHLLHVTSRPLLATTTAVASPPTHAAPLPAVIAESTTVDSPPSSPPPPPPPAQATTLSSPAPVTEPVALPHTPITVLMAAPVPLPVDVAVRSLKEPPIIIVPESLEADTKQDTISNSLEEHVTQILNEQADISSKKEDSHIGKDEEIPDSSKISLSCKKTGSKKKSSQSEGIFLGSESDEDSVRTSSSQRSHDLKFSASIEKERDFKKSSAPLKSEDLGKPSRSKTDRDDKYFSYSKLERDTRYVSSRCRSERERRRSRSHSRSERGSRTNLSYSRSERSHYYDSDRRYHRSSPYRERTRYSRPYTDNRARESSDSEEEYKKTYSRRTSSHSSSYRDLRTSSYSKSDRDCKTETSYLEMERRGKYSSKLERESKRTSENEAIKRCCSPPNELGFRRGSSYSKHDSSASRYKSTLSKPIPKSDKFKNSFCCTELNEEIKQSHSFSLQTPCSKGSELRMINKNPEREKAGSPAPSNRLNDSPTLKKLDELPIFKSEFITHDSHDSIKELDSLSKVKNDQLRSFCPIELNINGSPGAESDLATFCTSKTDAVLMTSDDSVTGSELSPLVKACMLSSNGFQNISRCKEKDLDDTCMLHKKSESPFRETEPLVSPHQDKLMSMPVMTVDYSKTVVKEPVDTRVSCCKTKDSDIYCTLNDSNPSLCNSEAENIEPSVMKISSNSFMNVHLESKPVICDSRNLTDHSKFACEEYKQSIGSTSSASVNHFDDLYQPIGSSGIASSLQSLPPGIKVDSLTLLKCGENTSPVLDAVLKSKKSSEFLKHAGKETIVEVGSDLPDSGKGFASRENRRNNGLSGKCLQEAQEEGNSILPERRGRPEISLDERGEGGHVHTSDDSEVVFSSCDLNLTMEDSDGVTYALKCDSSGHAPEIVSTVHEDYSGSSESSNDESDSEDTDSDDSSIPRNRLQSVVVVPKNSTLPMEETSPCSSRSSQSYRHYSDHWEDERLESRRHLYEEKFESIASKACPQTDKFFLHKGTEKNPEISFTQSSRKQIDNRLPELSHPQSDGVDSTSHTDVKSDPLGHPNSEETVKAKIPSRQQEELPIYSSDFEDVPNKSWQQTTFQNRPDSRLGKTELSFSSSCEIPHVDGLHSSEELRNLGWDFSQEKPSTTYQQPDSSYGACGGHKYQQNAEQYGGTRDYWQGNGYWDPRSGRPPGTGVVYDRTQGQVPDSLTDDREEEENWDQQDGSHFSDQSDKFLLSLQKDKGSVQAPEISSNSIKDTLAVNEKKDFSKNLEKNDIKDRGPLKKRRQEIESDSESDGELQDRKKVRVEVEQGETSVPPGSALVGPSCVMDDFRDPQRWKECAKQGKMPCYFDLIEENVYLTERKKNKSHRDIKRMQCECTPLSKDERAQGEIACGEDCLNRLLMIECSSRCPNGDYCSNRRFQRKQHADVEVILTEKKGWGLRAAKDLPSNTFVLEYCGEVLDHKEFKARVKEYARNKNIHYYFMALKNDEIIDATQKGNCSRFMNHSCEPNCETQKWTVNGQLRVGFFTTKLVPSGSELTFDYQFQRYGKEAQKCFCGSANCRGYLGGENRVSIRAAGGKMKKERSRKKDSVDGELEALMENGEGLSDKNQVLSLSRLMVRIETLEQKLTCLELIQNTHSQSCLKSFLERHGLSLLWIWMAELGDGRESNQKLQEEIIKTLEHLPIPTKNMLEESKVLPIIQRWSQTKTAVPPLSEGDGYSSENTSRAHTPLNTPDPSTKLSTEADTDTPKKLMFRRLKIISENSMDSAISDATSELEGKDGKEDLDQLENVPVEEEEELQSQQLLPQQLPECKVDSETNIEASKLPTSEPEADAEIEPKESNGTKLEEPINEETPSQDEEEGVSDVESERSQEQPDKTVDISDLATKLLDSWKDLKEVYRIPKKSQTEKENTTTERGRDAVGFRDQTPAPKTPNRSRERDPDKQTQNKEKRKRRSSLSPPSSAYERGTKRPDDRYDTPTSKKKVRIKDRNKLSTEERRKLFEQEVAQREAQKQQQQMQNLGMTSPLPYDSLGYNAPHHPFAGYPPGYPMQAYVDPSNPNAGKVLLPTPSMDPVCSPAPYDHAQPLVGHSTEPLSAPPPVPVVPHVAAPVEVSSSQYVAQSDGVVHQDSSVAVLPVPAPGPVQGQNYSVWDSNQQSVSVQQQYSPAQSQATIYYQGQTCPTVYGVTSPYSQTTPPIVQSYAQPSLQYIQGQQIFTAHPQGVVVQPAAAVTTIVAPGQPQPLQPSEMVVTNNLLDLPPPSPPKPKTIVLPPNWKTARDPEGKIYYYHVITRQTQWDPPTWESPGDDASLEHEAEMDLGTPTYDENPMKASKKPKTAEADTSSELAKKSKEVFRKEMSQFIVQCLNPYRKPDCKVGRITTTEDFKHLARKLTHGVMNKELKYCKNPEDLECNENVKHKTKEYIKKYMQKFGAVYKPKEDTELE
row,SMILES,SETD2
1,Oc1ccccc1N1CCCCC1,0
2,NC1CCc2ccccc21 (stereo not shown),0
3,CC1(C)OC(=O)c2cc(Br)c(O)cc2O1,0
4,O=C(c1ccncc1)N1CCNCC1,0
5,O=C(c1ccccc1)N1CCC(CO)CC1,0
6,Brc1ccc(-c2ccon2)cc1,0
7,O=C(O)C1CCN(c2ncccn2)CC1,0
8,Nc1nnc(-c2cccs2)[nH]1,0
9,CCN(CC)c1cccc(C)c1,0
10,O=C1CCC(=O)N(c2ccccc2)N1,0
11,CN1CC(=O)NC1=O,0
12,COc1ccccc1N1CCNCC1,0
13,Cc1ccc(-c2ccc(O)cc2)cc1,0
14,CCn1cnc2ccccc21,0
15,CC1CCc2sc(C(=O)O)cc2C1 (stereo not shown),1 (active)
16,O=C(CN1CCNCC1)c1ccccc1,0
17,Cn1c(N)nc2ccccc21,1 (active)
18,CN(C)c1cc(CN)ccn1,0
19,Cc1nc(-c2ccccc2)cs1,0
20,Oc1ccc(-n2cncn2)cc1,0

row,SMILES,SETD2
1,O=C1CCCc2occc21,0
2,C1=C[C@H]2O[C@@H]1c1ccccc12,0
3,CC1C(=O)NC(=O)N1c1ccc(Cl)cc1 (stereo not shown),0
4,Nc1ccc(-c2ccccc2)cc1C(=O)O,0
5,COc1ccc(CN2CCNCC2)cc1F,0
6,O=c1[nH]c2c(s1)CCC2,0
7,N#CCCN1CCc2ccccc21,0
8,O=C(CN1CCCC1)c1ccccc1Cl,0
9,O=C1CCN(c2ccncc2)CC1,0
10,c1ccc2c(N3CCNCC3)ccnc2c1,0
11,Oc1ccc(C2CCNCC2)cc1,0
12,Oc1nnc(-c2ccccc2)o1,0
13,c1ccc2sc(N3CCNCC3)nc2c1,0
14,CCc1nccn1CC(=O)O,0
15,FC1(F)CNCC(F)(F)O1,0
16,CS(=O)(=O)Nc1ccc(C(=O)O)cc1,1 (active)
17,CS(=O)(=O)c1ccc(N2CCNCC2)cc1,0
18,O=C1CC(CSc2ccc(Cl)cc2)=NN1,0
19,Fc1ccc(CC2CCCNC2)cc1 (stereo not shown),0
20,O=C1CSC(Nc2ccc(F)cc2)=N1,0
